Test results: PubChem BioAssay (NCATS)
Records with an inconclusive call do not appear. A number with no mark means an inactive call. The source made the active and inactive calls. The call rests on the fitted dose curve; in most records, active means well fitted inhibition curve with a large enough effect; inconclusive means small, poorly fitted or top-dose-only effect; inactive means flat fitted curve, though single readings scatter.

Test system: NIH3T3
Assay: Cytotoxic Profiling of Annotated Libraries Using Quantitative High-Throughput Screening (AID 1296008); further: nearly all actives have a fitted effect of over 60% in size
Conditions: Five cell lines viability, CellTiter-Glo ATP luminescence, 48-72 h; max response: stronger effect = lower value
How it was run: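 Cells exposed to compounds for 48 or 72 hr at 37 degrees Celsius. Viability read as ATP-coupled luminescence with CellTiter-Glo after 10 min at room temperature.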
On the % scale 0 is the no-effect control and ±100 the full control effect; potency means the concentration at half of the fitted maximal effect.

SMILES	Potency	max response
Cc1c(CN2CCN(C(=O)C(C)O)CC2)sc2c(N3CCOCC3)nc(-c3cnc(N)nc3)nc12 (stereo not given)	1300 nM (active)	
C[C@@H]1C(=O)OC[C@H]2C(C(=O)O)=C[C@@H]3CC(C)(C)C[C@]312		4.19%
CC1OC(O[C@H]2CC[C@@]3(C)C(CC[C@]4(C)C3CC=C3C5CC(C)(C)CC[C@]5(C(=O)OC5OC(CO)C(OC6OC(COC7OCC(O)C(O)C7O)C(O)C(O)C6O)C(O)C5O)CC[C@]34C)C2(C)C)C(O)C(O)C1OC1OCC(OC2OCC(O)C(O)C2O)C(O)C1O (stereo not given in full)		-4.7%
COc1ccc(/C=C\C(=O)O)c(O[C@@H]2O[C@H](CO)[C@@H](O)[C@H](O)[C@H]2O)c1		0.681%
CC(=O)N[C@H]1[C@H](O[C@H]2CC[C@@]3(C)C(CC[C@]4(C)C3CC=C3C5CC(C)(C)CC[C@]5(C(=O)O)[C@H](O)C[C@]34C)C2(C)C)O[C@H](CO[C@@H]2OC[C@H](O)[C@H](O)[C@H]2O[C@@H]2OC[C@@H](O)[C@H](O)[C@H]2O)[C@@H](O)[C@@H]1O (stereo not given in full)		-13.2%
CC1(C(=O)O)CCCC2(C)C3CCC4CC3(CCC12)CC4=O (stereo not given)		-6.02%
C[C@H]1CC[C@@H]2N(C1)C[C@@H]1[C@H]([C@@H](O)[C@H](O)[C@]3(O)[C@H]1C[C@@]14OC5(O)[C@@H](C[C@@H](O)[C@@H]31)[C@]4(C)CC[C@@H]5O)[C@]2(C)O		0.156%
CC(C)C(NC(=O)c1ccc2ccccc2n1)C(=O)NC(CC(=O)O)C(=O)COc1c(F)cccc1F (stereo not given)		-0.522%
C=C(F)c1sc(CNCCCNc2cc(=O)c3ccccc3[nH]2)c(C)c1Br		-1.77%
C=C(C(=O)O)C1CCC2(C)CCC(O)C(C)(O)C2C1 (stereo not given)		-18.2%
COc1ccc([C@H]2CNC(=O)C2)cc1OC1CCCC1		-18.3%
CCOc1ccc(NC(=S)N2CCC(C(O)(c3ccccc3)c3ccccc3)CC2)cc1		-1.64%
C/C1=C\CC[C@H](C)CCO[C@@H]2O[C@H](CO[C@@H]3OC[C@](O)(COC1=O)[C@H]3O)[C@@H](O)[C@H](O)[C@H]2O		-5.92%
C/C1=C\CCC(C)CCO[C@@H]2O[C@H](CO[C@@H]3OC[C@H](O)[C@H](O)[C@H]3OC1=O)[C@@H](O)[C@H](O)[C@H]2O (stereo not given in full)		-2.67%
C[C@@H]1O[C@@H](O[C@H]2[C@H](O)[C@@H](C(=O)O)O[C@@H](O[C@H]3CC[C@@]4(C)C(CC[C@]5(C)C4CC=C4C6CC(C)(C)CC[C@]6(C(=O)O)CC[C@]45C)C3(C)C)[C@@H]2O[C@@H]2OC[C@@H](O)[C@H](O)[C@H]2O)[C@H](O)[C@H](O)[C@H]1O (stereo not given in full)		0.526%
C=C(CCC1=C(C)[C@H]2[C@H](CC3[C@@H]4CC=C5C[C@@H](O)C[C@@H](O)[C@]5(C)C4[C@H](O)C[C@@]32C)O1)CO[C@@H]1O[C@H](CO)[C@@H](O)[C@H](O)[C@H]1O (stereo not given in full)		0.743%
CC1=C(C)C(=O)OC(C(C)C2CCC3C4CC=C5CC(OC6OC(COC7OC(CO)C(O)C(O)C7O)C(O)C(O)C6O)CC(O)C5(C)C4CCC23C)C1 (stereo not given)		3.09%
COC(=O)C1=CO[C@@H](O[C@@H]2O[C@H](CO)[C@@H](O)[C@H](O)[C@H]2O)[C@@H]2[C@@](C)(O)[C@@H](OC(=O)/C=C/c3ccc(O)cc3)C[C@]12O		2.33%
O=C(Nc1ccc(S(=O)(=O)Nc2ccccc2Cl)c(Cl)c1)c1ccccn1		-3.89%
CC(=O)c1ccc(O[C@@H]2O[C@H](CO)[C@@H](O)[C@H](O)[C@H]2O)cc1		-22.7%
CC1(C)[C@@H](O)CC[C@]2(C)[C@H]3CC=C4[C@@H]5C[C@](C)(C(=O)O)CC[C@]5(C)CC[C@@]4(C)[C@]3(C)CC[C@@H]12		0.034%
OC[C@H]1O[C@@H](OCCc2ccc(O)cc2)[C@H](O[C@@H]2OC[C@](O)(CO)[C@H]2O)[C@@H](O)[C@@H]1O		-3.47%
COC1C(=O)CCC2(CO2)C1(O)C1(C)OC1CC=C(C)C (stereo not given)		-14.1%
CC(C)=CCC/C(C)=C/Cc1ccc(O)c(C2OC(=O)c3cc(C(=O)O)cc(O)c32)c1O (stereo not given)		0.065%
COc1ccc(C2COc3cc(O)ccc3C2)c(O)c1 (stereo not given)		4.68%
